Test [1] can be described thus: NCI Yeast Anticancer Drug Screen. Data for the rad50 strain (AID 155).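 Further: 0% = growth of vehicle-only cultures of the same strain.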 Particulars: S. cerevisiae rad50 strain growth inhibition, hits give high values. The method in brief:
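Yeast carrying a defined DNA repair defect were exposed to test compounds, and growth was compared with vehicle-treated controls to give percent inhibition.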

Test [2] can be described thus: NCI Yeast Anticancer Drug Screen. Data for the mec2-1 strain (AID 157). Particulars: S. cerevisiae mec2-1 strain, hits give high values. The essentials:
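Vehicle-treated cultures served as reference for growth inhibition of compound-exposed mec2-1 yeast.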

Test [3] can be described thus: NCI Yeast Anticancer Drug Screen. Data for the sgs1 mgt1 strain (AID 161).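 Further: 0% = growth of cultures given vehicle only.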 The note with it: S. cerevisiae sgs1 mgt1 strain, hits give high values. The essentials:
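Read-out: growth inhibition vs vehicle controls. Cells: mutant yeast strain deficient in DNA damage repair.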

Test [4] in a line: NCI Yeast Anticancer Drug Screen. Data for the cln2 rad14 strain (AID 165).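 Further: 0% = growth equal to vehicle treated cultures.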 Particulars: S. cerevisiae cln2 rad14 strain, hits give high values. The method in brief:
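Each compound was tested on cln2 rad14 yeast. Inhibition of growth was calculated against vehicle-exposed controls.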

A short description of test [5]: NCI Yeast Anticancer Drug Screen. Data for the bub3 strain (AID 167). The note with it: S. cerevisiae bub3 mutant strain, hits give high values. The method in brief:
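Compounds were applied to a genetically altered yeast strain carrying a cell-cycle control defect. Growth inhibition was scored against vehicle-treated controls.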

Test [6] is described as follows: NCI Yeast Anticancer Drug Screen. Data for the mlh1 rad18 strain (AID 175). Particulars: S. cerevisiae mlh1 rad18 strain growth inhibition, hits give high values. The method in brief: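 Vehicle-treated cultures served as the reference for growth inhibition in a yeast strain carrying DNA damage repair alterations exposed to each compound.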
Setting [7] is: at 5.0 µM (retest, dose inferred, filed as 0.5).
[8] abbreviates: at 50.0 µM (retest, dose inferred, filed as 5.0).

Drawing on PubChem BioAssay (NCI), this text covers growth inhibition for ten compounds.

About 79,000 compounds went through this panel and 15% of them were active in at least one assay; those are over-represented in the sample as a whole. A number with no mark means an inactive call. Active and inactive are the calls of the source. No stated cut-off is given here; in the data, active means growth inhibition above about 70%; inactive means the rest.

As for `Clc1ccc(-c2nnc(-c3ccccn3)o2)c(Cl)c1`, the growth inhibition was 4% in test [1] (setting [7]); 99% (active) in test [1] (setting [8]); 99.2% (active) in test [1] (at 50.0 µM); -1% in test [2] (setting [7]); 80% (active) in test [2] (setting [8]); 28.1% in test [2] (at 50.0 µM). The growth inhibition in test [3] (setting [7]) is 0%; in test [3] (setting [8]), 99% (active); in test [3] (at 50.0 µM), 99.2% (active); in test [4] (setting [7]) it was -2%; in test [4] (setting [8]), 83% (active); in test [4] (at 50.0 µM) it was 92.7% (active). The growth inhibition in test [5] (setting [7]) is 1%; in test [5] (setting [8]), 94% (active); in test [5] (at 50.0 µM), 70.1% (active); in test [6] (setting [7]), 1%; in test [6] (setting [8]) it was 96% (active); in test [6] (at 50.0 µM), 99.4% (active).
Turning to `C(=NCCC[Si]12OCCN(CCO1)CCO2)c1ccc(C=NCCC[Si]23OCCN(CCO2)CCO3)cc1`, the growth inhibition is 3% in test [1] (setting [7]); -3% in test [1] (setting [8]); 38.1% in test [1] (at 50.0 µM); 2% in test [2] (setting [7]); 3% in test [2] (setting [8]); 98.3% (active) in test [2] (at 50.0 µM). Moreover, the growth inhibition in test [3] (setting [7]) was -1%; in test [3] (setting [8]) it was -2%; in test [3] (at 50.0 µM) it was 1.65%; in test [4] (setting [7]) it was 3%; in test [4] (setting [8]) it was -4%; in test [4] (at 50.0 µM) it was 87.7% (active). Moreover, the growth inhibition in test [5] (setting [7]) was 1%; in test [5] (setting [8]), -3%; in test [5] (at 50.0 µM), 76.5% (active); in test [6] (setting [7]), 3%; in test [6] (setting [8]), 3%; in test [6] (at 50.0 µM), 54%.
Regarding `CCN(CC)CCOC(=O)C1CCCCC1C(=O)C1CCCCC1` (stereo not given), the growth inhibition in test [1] (setting [7]) is -3%; in test [1] (setting [8]), 3%; in test [1] (at 50.0 µM), 29.4%; in test [2] (setting [7]), -3%; in test [2] (setting [8]) it was 0%; in test [2] (at 50.0 µM) it was -1.6%. For the same compound, the growth inhibition is -7% in test [3] (setting [7]); 5% in test [3] (setting [8]); 21.4% in test [3] (at 50.0 µM); -2% in test [4] (setting [7]); 8% in test [4] (setting [8]); 34.5% in test [4] (at 50.0 µM). Further, the growth inhibition in test [5] (setting [7]) is -3%; in test [5] (setting [8]), 14%; in test [5] (at 50.0 µM) it was 0.85%; in test [6] (setting [7]) it was 1%; in test [6] (setting [8]) it was 1%; in test [6] (at 50.0 µM), 11.7%.
For `O=c1[nH]c2ccccc2c(O)c1/C=N/C(=S)NCCc1ccccc1`, the growth inhibition was 26% in test [1] (setting [7]); 28% in test [1] (setting [8]); -41.5% in test [1] (at 50.0 µM); 25% in test [2] (setting [7]); 22% in test [2] (setting [8]); -21.8% in test [2] (at 50.0 µM). For the same compound, the growth inhibition is 28% in test [3] (setting [7]); 29% in test [3] (setting [8]); 5.4% in test [3] (at 50.0 µM); 21% in test [4] (setting [7]); 11% in test [4] (setting [8]); 9.6% in test [4] (at 50.0 µM). Further, the growth inhibition is 30% in test [5] (setting [7]); 20% in test [5] (setting [8]); 4.65% in test [5] (at 50.0 µM); 28% in test [6] (setting [7]); 22% in test [6] (setting [8]); 7.5% in test [6] (at 50.0 µM).
As for `O=C(N/C(=C\c1ccc(Br)cc1)c1nc2ccccc2[nH]1)c1ccccc1`, the growth inhibition in test [1] (setting [7]) was 3%; in test [1] (setting [8]), 59%; in test [1] (at 50.0 µM) it was 73.4% (active); in test [2] (setting [7]), -17%; in test [2] (setting [8]) it was 27%; in test [2] (at 50.0 µM), 95.8% (active). For the same compound, the growth inhibition was -2% in test [3] (setting [7]); 60% in test [3] (setting [8]); 68% in test [3] (at 50.0 µM); -6% in test [4] (setting [7]); 41% in test [4] (setting [8]); 66.9% in test [4] (at 50.0 µM). In addition, the growth inhibition in test [5] (setting [7]) is 6%; in test [5] (setting [8]), 78% (active); in test [5] (at 50.0 µM), 88.4% (active); in test [6] (setting [7]), 2%; in test [6] (setting [8]) it was 21%; in test [6] (at 50.0 µM), 96.5% (active).
As to `CC1CC2(C)ON=C(c3ccccc3)N2c2ccccc2S1` (stereo not given), the growth inhibition was -25% in test [1] (setting [7]); 98% (active) in test [1] (setting [8]); 87.7% (active) in test [1] (at 50.0 µM); -4% in test [2] (setting [7]); 93% (active) in test [2] (setting [8]); 90% (active) in test [2] (at 50.0 µM). The growth inhibition in test [3] (setting [7]) is -24%; in test [3] (setting [8]) it was 94% (active); in test [3] (at 50.0 µM) it was 82.7% (active); in test [4] (setting [7]) it was -6%; in test [4] (setting [8]), 97% (active); in test [4] (at 50.0 µM), 87% (active). In addition, the growth inhibition in test [5] (setting [7]) is 10%; in test [5] (setting [8]), 97% (active); in test [5] (at 50.0 µM), 87% (active); in test [6] (setting [7]), 4%; in test [6] (setting [8]) it was 98% (active); in test [6] (at 50.0 µM), 83.7% (active).
Take `C=CC1(NC(=O)c2ccccc2)CCC(C(C)(C)C)CC1` (stereo not given): the growth inhibition in test [1] (setting [7]) is -10%; in test [1] (setting [8]), 96% (active); in test [1] (at 50.0 µM) it was 48.9%; in test [2] (setting [7]), -5%; in test [2] (setting [8]) it was 89% (active); in test [2] (at 50.0 µM) it was -0.2%. The growth inhibition is -5% in test [3] (setting [7]); 94% (active) in test [3] (setting [8]); 43.6% in test [3] (at 50.0 µM); 5% in test [4] (setting [7]); 86% (active) in test [4] (setting [8]); 10.6% in test [4] (at 50.0 µM). Besides, the growth inhibition is 2% in test [5] (setting [7]); 95% (active) in test [5] (setting [8]); 49.9% in test [5] (at 50.0 µM); -7% in test [6] (setting [7]); 93% (active) in test [6] (setting [8]); 40.4% in test [6] (at 50.0 µM).
As for `FC(F)(F)c1ccccc1NC(=S)SCc1ccco1`, the growth inhibition in test [1] (setting [7]) was 1%; in test [1] (setting [8]), 52%; in test [1] (at 50.0 µM), 93.7% (active); in test [2] (setting [7]) it was 1%; in test [2] (setting [8]) it was 32%; in test [2] (at 50.0 µM), 76.3% (active). The growth inhibition in test [3] (setting [7]) was 1%; in test [3] (setting [8]), 45%; in test [3] (at 50.0 µM), 87.7% (active); in test [4] (setting [7]), -4%; in test [4] (setting [8]) it was 17%; in test [4] (at 50.0 µM) it was 52.1%. Further, the growth inhibition was 8% in test [5] (setting [7]); 33% in test [5] (setting [8]); 81.3% (active) in test [5] (at 50.0 µM); -2% in test [6] (setting [7]); 57% in test [6] (setting [8]); 88.3% (active) in test [6] (at 50.0 µM).
Regarding `CN(C)C(=O)Nc1ccc(Cc2ccc(NC(=O)N(C)C)cc2)cc1`, the growth inhibition in test [1] (setting [7]) is -6%; in test [1] (setting [8]), -32%; in test [1] (at 50.0 µM), -3%; in test [2] (setting [7]) it was -29%; in test [2] (setting [8]) it was -32%; in test [2] (at 50.0 µM), -13.2%. The growth inhibition was -13% in test [3] (setting [7]); -8% in test [3] (setting [8]); 27.6% in test [3] (at 50.0 µM); 5% in test [4] (setting [7]); -4% in test [4] (setting [8]); 3.65% in test [4] (at 50.0 µM). Besides, the growth inhibition is -19% in test [5] (setting [7]); -20% in test [5] (setting [8]); 7.95% in test [5] (at 50.0 µM); -33% in test [6] (setting [7]); -56% in test [6] (setting [8]); -0.15% in test [6] (at 50.0 µM).
As to `NNC(=S)N/N=C(\CC1OC(=O)c2ccccc21)c1ccccc1O` (stereo not given), the growth inhibition in test [1] (setting [7]) is 6%; in test [1] (setting [8]) it was -3%; in test [1] (at 50.0 µM), 80.1% (active); in test [2] (setting [7]) it was -12%; in test [2] (setting [8]) it was -17%; in test [2] (at 50.0 µM), 60.2%. Moreover, the growth inhibition in test [3] (setting [7]) is 22%; in test [3] (setting [8]), 7%; in test [3] (at 50.0 µM) it was 56.1%; in test [4] (setting [7]) it was 11%; in test [4] (setting [8]), 4%; in test [4] (at 50.0 µM) it was 32%. In addition, the growth inhibition in test [5] (setting [7]) was -9%; in test [5] (setting [8]), 13%; in test [5] (at 50.0 µM), 58.1%; in test [6] (setting [7]), -43%; in test [6] (setting [8]), -27%; in test [6] (at 50.0 µM), 84.2% (active).
